In the library only some 5.3% were active in any assay of this set; here they are far more common.
Tau fibril ThT = blocks human tau fibril formation measured by thioflavin T; P10636; recombinant tau K18 P301L, heparin-induced fibrillization, ThT fluorescence; Potency, µM (titrated, usually from 57.4 µM), without a hit: at the highest dose activity, negative = inhibition, most hits filed as inhibitors; actives 2.1% (n = 270,000); AID 1460; also: potency is read from the fitted curve at half-maximal effect; nearly all actives have a fitted effect of over 55% in size
Target sequence (P10636 561-689 P618L limits assumed): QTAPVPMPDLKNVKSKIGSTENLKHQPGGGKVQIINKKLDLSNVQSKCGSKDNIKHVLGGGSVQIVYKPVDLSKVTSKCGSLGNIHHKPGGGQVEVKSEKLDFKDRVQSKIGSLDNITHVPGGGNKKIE
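K18 P301L tau (15 uM + 0.24 uM Alexa 594-tagged), heparin 20 uM, NaOAc pH 7, 6 h 37 C; ThT 30 uM, 1 h RT, ex 450/em 510 nm.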
Tau fluor counter = counter-screen for tau fibril formation inhibitors | tau K18 P301L (four-repeat tau fragment) Alexa594 fluorescence, heparin fibrillization | Potency, µM (series often up to 57.7 µM), for the others: top-dose activity change, negative = decrease | actives 0.93% (n = 280,000) | AID 1463; also: potency is read from the fitted curve at half-maximal effect; nearly all actives have a fitted effect of over 55% in size
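Human K18 P301L tau (15 uM unlabeled plus 0.24 uM Alexa 594-labeled, final) in 100 mM sodium acetate pH 7 was mixed with compound and 20 uM heparin and incubated 6 hr at 37 C.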
Sfp PPTase inh = Sfp phosphopantetheinyl transferase inhibition; Q9F4F7; Biochemical Sfp PPTase activity, qHTS; Potency, µM, for inactives: largest response in the series, negative = inhibition, actives largely listed as inhibitors; actives 3.5% (n = 310,000); AID 1490;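 also: the enzyme is Sfp with the accession as filed and its product quenches rhodamine fluorescence; potency is read from the fitted curve at half-maximal effect; 0% = enzyme reaction without inhibitor and -100% = no enzyme wells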
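Sfp 15 nM + cpd, 15 min RT; start w/ rhodamine-CoA 5 uM, BHQ-2-YbbR 12.5 uM (final); 50 mM Hepes pH 7.6, 10 mM MgCl2, 0.01% NP-40, 0.01% BSA; read 525/598 nm at 0 and 30 min.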
Tau fibril FP = inhibitors of human tau fibril formation; P10636; K18 P301L tau heparin fibrillization, Alexa594 FP, 6 h; Potency, µM (titrated, usually from 57.7 µM), inactives show at the highest dose activity, negative = inhibition, hits mostly inhibitors; actives 0.39% (n = 280,000); AID 1468; also: potency is read from the fitted curve at half-maximal effect; nearly all actives have a fitted effect of over 55% in size
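Compound effects on tau fibrillization are measured by Alexa 594 fluorescence polarization (ex 555, em 632 nm). K18 P301L tau is used at 15 uM with 0.24 uM labeled tracer, and 20 uM heparin induces aggregation over 6 hr at 37 C.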
JMJD2E inh = blocks human JMJD2E demethylase activity; actives 1.6% (n = 230,000); Potency, µM (titrated, usually from 57.1 µM), inactives show at the highest dose activity change, negative = inhibition, most hits filed as inhibitors; B2RXH2; JMJD2E catalytic domain, FDH-coupled NADH fluorescence (FDH is formaldehyde dehydrogenase);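 also: potency is read from the fitted curve at half-maximal effect; 0% = wells with enzyme and -100% = buffer wells without enzyme; nearly all actives have a fitted effect of over 50% in size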
Target sequence (B2RXH2 1-337 limits assumed): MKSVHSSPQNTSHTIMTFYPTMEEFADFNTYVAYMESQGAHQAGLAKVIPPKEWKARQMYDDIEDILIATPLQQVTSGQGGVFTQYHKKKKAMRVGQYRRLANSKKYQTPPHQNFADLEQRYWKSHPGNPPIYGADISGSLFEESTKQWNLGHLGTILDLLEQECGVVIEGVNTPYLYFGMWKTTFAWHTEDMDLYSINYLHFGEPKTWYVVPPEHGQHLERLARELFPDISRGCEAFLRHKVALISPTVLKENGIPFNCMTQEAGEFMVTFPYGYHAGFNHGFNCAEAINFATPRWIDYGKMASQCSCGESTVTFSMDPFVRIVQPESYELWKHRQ
Coupling enz = coupling enzyme interference in Giardia aldolase counter-screen | coupling enzyme system counterscreen, AmpLite Red fluorescence | activity change, negative = inhibition, % at 58.2 µM, hits read low | actives 0.67% (n = 290,000); in the data active = activity change below about -30%
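Compounds tested against the coupling enzymes alone at 57.5 uM final; readout was AmpLite Red fluorescence (525/598 nm) after 20 min at RT.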
The depositor's hits bear a star; ? = inconclusive; nt = no result given; ! = not active in a repeat; [ ] = remark or other dose. Unless noted, calls follow the shape of the dose curve; as a rule, active = well fitted curve in the direction sought with a large enough effect; inconclusive = small, poorly fitted or top-dose-only effect, or another doubt; inactive = no such curve, though single readings can be large; an effect the other way counts as inactive or inconclusive. Unless noted, % is scaled to controls: 0 for no effect and ±100 for the full control effect.

SMILES	Tau fibril ThT	Tau fluor counter	Sfp PPTase inh	Tau fibril FP	JMJD2E inh	Coupling enz
CCCc1ccc(-c2c(C)sc(N)c2C#N)cc1	?	15.8µM*[quencher]	35.5µM*	?	-15.8%	-10.6
COc1ccc(-c2cccc(NS(=O)(=O)c3cc(C)c(Cl)cc3C)c2)nn1	-7.2%	?	nt	-8.7%	nt	nt
CC[C@@H](C)[C@H](CNC)NC[C@@H](Cc1cccc2ccccc12)NCCc1cccc(C(F)(F)F)c1	nt	nt	79.4µM*	nt	nt	-5.7
Cc1c(Cl)cccc1NC(=O)Cn1nc(C(F)(F)F)c2c1CCC2	-0.9%	-7.3%	nt	0.0%	nt	nt
Cc1cccc2c1N(Cc1ccccc1OCCC(C)C)C(=O)C2=O	25.1µM*	-27.0%	nt	-7.9%	nt	nt
Cc1ncc(N=Nc2ccccc2Cl)c(-c2ccccc2)n1	?	?	2.7%	14.0%	-5.0%	-0.9
COc1ccc(-c2nc3c(c4c2C[C@H](c2ccccc2)OC4)CN(C(=O)Nc2cccc(C#N)c2)CC3)c(C)c1	-0.7%[11.5 µM]	-11.6%[11.6 µM]	14.6%	-3.5%[11.6 µM]	-0.2%[11.4 µM]	3.4
Cc1ccc(NC(=O)c2ccccc2)s1	?	-13.3%	-29.7%	-1.6%	0.8%	-1.8
COc1cc(C2C(=O)N(C3CCC(C)CC3)CC(=O)N2CCc2ccc(Cl)cc2)ccc1OC(C)C (centres undefined)	-7.9%	-12.6%	nt	0.8%	nt	nt
Cc1ccc(S(=O)(=O)NC(C(=O)Oc2ccc3c(C(F)(F)F)cc(=O)oc3c2)c2ccccc2)cc1 (centres undefined)	6.0%	-3.6%	-11.8%	10.5%	31.6µM*	11.0
O=C1[C@H]2[C@H]3[C@H](O)[C@H](O)C/C(=N/OCc4ccccc4)[C@@H]3CC[C@@H]2C(=O)N1C1CCCCC1	-7.4%[11.5 µM]	-9.0%[11.6 µM]	-5.9%	2.0%[11.6 µM]	nt	3.8
N#CC1=C(N)C2=CCCC[C@H]2[C@H](c2ccccc2)C1(C#N)C#N	?	-24.4%	-8.8%	?	-3.1%	-3.1
N#CC1=C(N)Oc2cc3ccccc3cc2C1c1cccs1 (centres undefined)	-7.1%	?	79.4µM*	?	6.3%	-7.1
Cc1cc(N2CCOCC2)c2c(N)cc(C)c(C)c2n1	?	-5.8%	12.6%	-0.9%	-1.6%	-3.9
NC1(C(=O)O)C[C@H](C(=O)O)[C@H](C(=O)O)C1 (some centres undefined)	-4.8%	-10.3%	50.1µM*!	1.3%	-26.5%	0.3
CC1(C)CC(N=C2C([N+](=O)[O-])=CC=C3C2=NC2(CCCCC2)N3O)CC(C)(C)N1	?	-26.9%	-18.6%	?	?	-38.4*
C=C(C)CNC(=S)Nc1cccc2cnccc12	3.5%	-3.6%	-4.9%	-1.9%	11.6%	-0.9
COCCN(C)Cc1cn(-c2ccc(F)cc2F)nc1-c1ccccc1C	?	-13.1%	89.1µM*	3.9%	0.3%	-1.6
O=C(C(=O)N1CCOCC1)c1c[nH]c2ccccc12	4.4%	8.1%	15.2%	8.2%	?	1.9
O=C(N/N=C/c1ccc(N2CCOCC2)o1)c1cccc(C(F)(F)F)c1	?	-5.3%	3.55µM*	-2.4%	-21.3%	-6.3
O=C1C=C(N(CCO)Cc2ccccc2)c2ccccc2C1=O	12.6µM*	-27.5%	2.0%	?	7.4%	-74.8*
CCCCNC(=O)Nc1ccccc1CC	-3.3%	-2.1%	18.0%	3.2%	4.2%	1.1
O=C(N/N=C/c1ccc(OCc2ccccc2)cc1)c1cc[n+](Cc2ccccc2)cc1	?	-21.5%	-13.6%	7.6%	31.6µM*	4.1
CC(C)=CCc1c(O)cc2occ(-c3ccc4c(c3)OCO4)c(=O)c2c1O	-16.4%	?	6.2%	8.91µM*	-0.3%	-1.5
CCOC(=O)CC(NC(=O)c1cc2cc(Cl)ccc2oc1=O)c1ccc(C)cc1 (centres undefined)	-12.8%	-21.7%	nt	-9.9%	nt	nt
SMILES	Tau fibril ThT	Tau fluor counter	Sfp PPTase inh	Tau fibril FP	JMJD2E inh	Coupling enz
O=C(CC1NC(=O)NC1=O)Nc1ccc(Cl)cc1 (centres undefined)	-0.4%	-5.1%	18.3%	-3.3%	1.6%	3.4
COc1ccccc1C(CCN(Cc1ccccc1)C(C)=O)c1ccco1 (centres undefined)	-14.1%	-8.1%	56.2µM*	7.0%	3.6%	6.4
COc1cccc(Cn2c(CNC(=O)Cc3cccc(C)c3)nc3cccnc32)c1	-9.0%	-13.5%	nt	8.7%	nt	nt
C=C(C)COc1ccc(-c2n[nH]c(C)c2-c2ccc(OC)cc2)c(O)c1	-18.6%	25.1µM*[quencher]	22.3%	?	-14.5%	-5.0
COc1ccc(-c2noc(Cn3c(=O)c4ccccc4n(CC(=O)Nc4cccc(C(F)(F)F)c4)c3=O)n2)cc1	?	-8.6%	nt	11.2µM*	nt	nt
COc1ccc(NC(=O)CN(C)S(=O)(=O)c2ccc3[nH]c4c(c3c2)CCCC4)cc1OC	-15.1%	?	nt	14.7%	nt	nt
CCN1CCS/C1=C/C=C/C1=[N+](CC)CCS1	?	11.8%	4.2%	0.4%	28.2µM*	0.0
CC(/C=C1\SC(=S)N(NC(=O)c2ccc(O)cc2)C1=O)=C\c1ccccc1	4.8%	6.9%	50.1µM*	0.8%	1.7%	-10.0
CCOc1ccc(-n2c(=S)sc3c(=O)[nH]c(SCC(=O)NCc4ccco4)nc32)cc1	-10.1%	-21.3%	56.2µM*	5.0%	-0.4%	14.5
CCc1ccc(NC(=O)CSc2c(C)cnc3c2c(=O)n(C)c(=O)n3C)cc1	-9.5%	-10.8%	nt	-14.6%	nt	nt
CC[C@H]1C(c2cccc(Cl)c2)=NN(c2ccccc2)[C@@H]1CO	?	14.1µM*[quencher]	16.8%	11.3%[81.3 µM]	nt	-6.3
CCc1nnc(SCc2cccc(Cl)c2)c2cc3sccc3n12	?	-28.7%	nt	-4.5%	nt	nt
CNc1nc(N)c(C(=O)Nc2cc(C)on2)s1	-19.2%	-9.5%	50.1µM*	3.0%	-6.2%	2.6
CC(=O)/C(N=Nc1ccc2c(c1)OCO2)=C(\C)O	3.55µM*	-13.8%	-21.2%	5.2%	0.5%	-0.9
CN(C)C(=O)/C(C#N)=C\c1cc(Br)c(Sc2ccc(Cl)cc2)o1	?	-2.1%	-23.1%	?	-129.3%	-50.6*
O=C1C[C@H](c2ccc3ccccc3c2)N1S(=O)(=O)c1ccccc1[N+](=O)[O-]	nt	nt	-8.7%	nt	nt	6.9
O=C(Nc1cc2ccc(O)cc2oc1=O)c1ccccc1	-9.4%	-8.1%	nt	-3.4%	nt	nt
COc1ccc(-c2csc(Nc3cccnc3)n2)cc1	?	?	79.4µM*	?	-2.0%	0.5
COc1ccc(C2=Nn3c(nnc3-c3ccc(OC)c(OC)c3)SC2)c(OC)c1	nt	nt	3.0%	nt	nt	4.1

Compound activity as filed in PubChem.
